Screening results as filed in PubChem.
Shown is part of a subset that was picked to be rich in hits.
SF-1 inh: inhibitors of human nuclear receptor SF-1; inhibition, % at 10 µM; Q13285; CHO-K1 Gal4-SF-1 LBD luciferase reporter; actives 0.55% (n = 65,000); AID 525;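 active = inhibition above the mean inhibition of all tested compounds plus 3 SD, cut at about 48% in these data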
Target sequence (Q13285 whole entry, looked up, the tested form may be a part): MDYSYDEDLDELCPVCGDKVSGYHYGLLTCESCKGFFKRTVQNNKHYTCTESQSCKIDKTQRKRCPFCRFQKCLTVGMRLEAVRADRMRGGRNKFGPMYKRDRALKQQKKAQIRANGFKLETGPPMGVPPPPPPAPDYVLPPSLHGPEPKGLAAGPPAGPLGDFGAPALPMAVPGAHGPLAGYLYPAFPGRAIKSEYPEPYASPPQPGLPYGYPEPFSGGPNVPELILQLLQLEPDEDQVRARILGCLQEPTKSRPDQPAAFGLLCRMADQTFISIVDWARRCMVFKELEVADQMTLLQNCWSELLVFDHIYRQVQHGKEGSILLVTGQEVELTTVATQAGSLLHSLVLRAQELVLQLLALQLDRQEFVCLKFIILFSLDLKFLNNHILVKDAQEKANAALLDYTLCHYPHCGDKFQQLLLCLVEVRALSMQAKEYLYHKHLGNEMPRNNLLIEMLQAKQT
Large screens that a line does not name were inactive.

Cc1csc(SCC(=O)Nc2cccc3nsnc23)n1	none
CCc1ccc2oc(-c3cc(N)cc(C)c3O)nc2c1	none
Cn1c(=O)c2c(nc(SCCN3CCOCC3)n2Cc2ccc(Cl)cc2)n(C)c1=O	none
O=C(Nc1cccc(Cl)c1)c1cnn2cccnc12	none
Cc1cnc(NC(=O)CSc2nnc(-c3ccccc3)o2)s1	none
CC(C)Cn1c(=O)c(C(=O)Nc2ccncc2)c(O)c2ccccc21	none
Cc1cc(C(=O)Nc2sc3c(c2C#N)CCC(C(C)(C)C)C3)no1 (centres undefined)	none
COc1ccccc1CNC(=O)CS(=O)Cc1nc(-c2ccccc2C)oc1C (centres undefined)	none
Cc1ccc(-c2cc3c(nn2)-c2ccccc2C3=O)cc1	SF-1 inh 88.1
C/C=C/c1ccc(OC)c(OC(C)=O)c1	none
CC(OC(=O)c1cc2sccc2n1C)C(=O)NCC1CCCO1 (centres undefined)	none
CCN(CC)c1ccc(NC(=O)c2ccccc2F)cc1	none
COc1ccccc1-c1nnc2sc(-c3ccc(N(C)C)cc3)nn12	SF-1 inh 63.8
COc1ccccc1NC(=O)N(Cc1ccc2c(c1)OCO2)Cc1nc2ccccc2c(=O)[nH]1	none
Cc1cccc(NC(=O)Nc2ccc(C#N)cc2)n1	SF-1 inh 71.1
Cc1ccc(-c2nn(CC(=O)O)c(=O)c3ccccc23)cc1	none
Nc1nnnn1/N=C/C(Br)=C/c1ccccc1	SF-1 inh 96
O=C(NCCc1c[nH]c2ccccc12)c1cnc2sccn2c1=O	none
COc1cc(NC(=O)C2CC2)c(C(=O)O)cc1OC	none
c1ccc(-n2nnc3c(N4CCOCC4)ncnc32)cc1	SF-1 inh 52.3
CC1CN(c2nc(-c3ccccc3)nc3ccccc23)CC(C)O1 (centres undefined)	none
Cc1c(Cl)cccc1NC(=O)NC1CCCCC1	none
O=C(O)c1cccc(OCc2ccccc2Cl)c1	none
CCNc1nc2c(c(=O)n(C)c(=O)n2C)n1Cc1ccc(Cl)cc1	SF-1 inh 54.0
CC(CCc1ccccc1)NC(=O)c1ccncc1 (centres undefined)	none
CCOC(=O)C(C)n1cnc2c(cnn2-c2ccc(Cl)cc2)c1=O (centres undefined)	none
CC(C)C(=O)Nc1nc2c(ncn2C2CC(O)C(CO)O2)c(=O)[nH]1 (centres undefined)	none
O=c1cc(N2CCN(c3cccc(Cl)c3)CC2)[nH]c(=O)n1C1CCCCC1	SF-1 inh 80
CCc1ccc2oc(-c3cc(N)ccc3Cl)nc2c1	none
Cn1c(-c2ccccc2)cc2c3no[n+]([O-])c3ccc21	SF-1 inh 73.0
COc1ccc(CCCc2nnc(SCC(=O)Nc3nccs3)n2C)cc1C	none
CCOC(=O)c1[nH]c(C)c(C(=O)Nc2ccccc2F)c1C	none
CCOC(=O)c1[nH]c2ccc(OC)cc2c1NS(=O)(=O)c1ccc(OC)cc1OC	none
Clc1ccc(C2=Nn3c(nnc3-c3cccnc3)SC2)s1	none
c1c2c(cc3sc(N4CCOCC4)nc13)OCO2	none
CCOC(=O)c1cnn2c(N)c(C#N)nnc12	none
CCN(CC)Cc1c[nH]c2c(C(=O)OC)cccc12	none
C=CCn1c(=O)c2c(nc3n2CCS3)n(C)c1=O	none
O=C(NC1=NCCS1)c1nc(-c2ccccc2)n(-c2ccccc2)n1	none
O=C(CN1CCOc2ccccc21)NCc1ccc(Cl)cc1	none
COc1ccccc1NC(NC(=O)c1ccco1)C(=O)c1ccccc1 (centres undefined)	none
CC1CN(Cc2nc3c(c(=O)n(C)c(=O)n3C)n2CCCO)CC(C)O1 (centres undefined)	none
Cc1ccc(S(=O)(=O)N2CCCC2C(=O)N2CCCCCC2)cc1 (centres undefined)	none
c1ccc(-c2noc(-c3ccc4c(c3)OCO4)n2)nc1	SF-1 inh 75
CCc1c(C)nc2ncnn2c1NCCc1ccc(OC)cc1	SF-1 inh 85
CCCCOP(=O)(c1ccc(N(C)C)cc1)C(O)c1ccncc1 (centres undefined)	none
O=C(C1CCCCC1)N1CCN(c2ncccn2)CC1	none
COCC(C)NC(=O)c1noc2c1CCc1cc(OC)ccc1-2 (centres undefined)	none
CCCN1C=CC(=C2C(=O)c3ccccc3C2=O)C=C1	SF-1 inh 93.0
CCCCn1cnc2c1c(=O)n(C)c(=O)n2C	none
Cc1cc(NC(=O)c2cc(-c3ccccn3)nc3ccccc23)no1	none
Cc1cc(C(F)F)n2nc(C(=O)Nc3c(F)cc(F)cc3Br)nc2n1	none
COc1ccc(C(=O)c2ccc(N3CCOCC3)cc2)c(OC)c1	none
Cc1cccc(OCC(O)Cn2c(-n3nc(C)cc3C)nc3c2c(=O)[nH]c(=O)n3C)c1 (centres undefined)	none
Cc1cccc2nc(CSCc3ccco3)cn12	none
COc1ccc(-n2ncc3c(N4CCCCC4)ncnc32)cc1	SF-1 inh 84
COC(=O)c1ccc(C2C(C(=O)Nc3ccccc3C)=C(C)Nc3ncnn32)cc1 (centres undefined)	none
O=C(Nc1nccs1)c1ccc(Cl)s1	none
O=C(O)c1ccc2c(c1)C(=O)N(Cc1ccccc1)C2=O	none
COC(=O)c1[nH]c2ccccc2c1NC(=O)Oc1ccccc1	none
Oc1c(CN2CCCCC2)cc(Br)c2cccnc12	SF-1 inh 69.2
